Compound activity from PubChem BioAssay.
Rows were chosen to be rich in hits. Some 21% of all compounds tested hit in one or more screens of this group.
Pf growth 48h: inhibits P. falciparum growth in the first generation, 48 h; P. falciparum luciferase growth in erythrocytes, 48 h; Potency, µM (doses to about 28.7 µM), for inactives: top-dose activity change, negative = inhibition, hits mostly inhibitors; hit rate 5.9% among 310,000; AID 504832; also: potency is read from the fitted curve at half-maximal effect; % is scaled to controls: 0 for no effect and ±100 for the full control effect
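Compounds are pin-transferred into medium, infected erythrocytes (2% hematocrit, 0.1% parasitemia final) are added, and plates sit one parasite generation at 37 C in 5% CO2. Detection reagent is then added and luminescence measured.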
Pf growth 96h: P. falciparum growth inhibition at 96 hours | P. falciparum luciferase reporter growth, 96 h | hit rate 6.9% among 320,000 | Potency, µM (series often up to 28.7 µM), for inactives: at the top dose activity change, negative = inhibition, hits mostly inhibitors | AID 504834; also: potency is read from the fitted curve at half-maximal effect; % is scaled to controls: 0 for no effect and ±100 for the full control effect
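Two-generation exposure (96 h) targets delayed-death phenotype. Reporter parasites carrying integrated firefly luciferase, in red cells at 2% hematocrit and 0.05% parasitemia final, kept at 37 C, 5% CO2; luminescence loss indicates inhibition.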
Cycloheximide cs: affects cycloheximide protein synthesis inhibition readout, counter-screen. hit rate 12% among 300,000. max response, %. cell reporter, cycloheximide protein synthesis inhibition counterscreen. AID 2314; in the data active = max response mostly above about 13%, no sharp cut-off; inactive = mostly below about 14%; also: read at 38.3 µM for the half of the compounds with a filed dose; 0% is about no effect
Sm TGR block: S. mansoni TGR enzyme inhibition. Q962Y6. hit rate 3% among 360,000. purified TGR, DTNB reduction, TNB absorbance 405 nm. Potency, µM (series often up to 114 µM), inactives show top-dose activity change, negative = inhibition, hits mostly inhibitors; also: potency is read from the fitted curve at half-maximal effect; % is scaled to controls: 0 for no effect and ±100 for the full control effect; nearly all actives have a fitted effect of over 60% in size
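Kinetic colorimetric format: TGR-catalysed, NADPH-driven DTNB reduction monitored via TNB absorbance. Enzyme dispensed at 20 nM; compound exposure 15 min at room temperature before reaction start.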
Shiga inhibitor: Shiga toxin inhibition; hit rate 9.2% among 290,000; inhibition, % at 38.7 µM; Vero cells, Shiga toxin protein synthesis inhibition reporter; in the data active = inhibition mostly above about 28%, no sharp cut-off; inactive = mostly below about 43%; also: 0% is about no effect
NS1 function inh: influenza NS1 inhibition; Potency, µM (series often up to 46.1 µM), inactives show at the top dose activity, positive = more growth; hit rate 0.4% among 270,000; calls by dose curve; also: potency is read from the fitted curve at half-maximal effect; actives are rising curves; nearly all actives have a fitted effect of over 50% in size
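Read-out: OD600 growth recovery of NS1-expressing budding yeast. Cells grown overnight at 30C in -URA glucose medium, washed, resuspended and diluted 1:100 in 2% galactose assay medium, pH 6.0. Same strain lacking NS1 served as positive control.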
Active calls of the source: *; i = inactive; ? = inconclusive; . = no result given; + = active, no number; [ ] = remark or other dose. Unless noted, calls follow the shape of the dose curve; as a rule, active = well fitted curve in the direction sought with a large enough effect; inconclusive = small, poorly fitted or top-dose-only effect, or another doubt; inactive = no such curve, though single readings can be large; an effect the other way counts as inactive or inconclusive.

SMILES	Pf growth 48h	Pf growth 96h	Cycloheximide cs	Sm TGR block	Shiga inhibitor	NS1 function inh
COc1ccc(C2=Nn3c(nnc3-c3cccc(OC)c3)SC2)cc1	.	.	-9	.	-1	.
O=C(CNCc1cccs1)NC12CC3CC(CC(C3)C1)C2	10%	5.9µM*	14*	-11%	30	.
COCCn1cc(C(=O)NCc2ccco2)c2c3ccccc3n(C)c2c1=O	-8%	?	6	-22%	23	.
CCOc1ccc(N2C(=O)CC(Sc3nnnn3-c3ccccc3)C2=O)cc1 (centres undefined)	-2%	0%	18*	10µM*	21	.
CCCCOc1ccc(Cc2cnc(N)nc2N)cc1	?	?	2	-9%	20	-2%
O=C(NCCCN1CCCC1)c1ccc2c(c1)N(Cc1ccccc1F)C(=O)c1ccccc1S2(=O)=O	10µM*	-18%	3	-1%	20	2%
CCOC(=O)c1c(C)c(C(=O)NCc2ccc(Cl)cc2)c(C)n1C	.	.	.	3%	.	.
CCCC[N+]12C3C[C@H](C4[C@H](O)[C@]5(C[C@@H]41)c1ccccc1N(C)[C@@H]35)[C@H](CC)[C@H]2O (some centres undefined)	13µM*	?	-3	0%	-13	-2%
CC(C)(C)C(=O)CSc1ncnc2c1cnn2-c1ccccc1	223%	29%	43*	15%	62*	-3%
Cc1nnc(N2C(=O)C(O)=C(C(=O)c3ccco3)C2c2cccc3ccccc23)s1 (centres undefined)	10%	-4%	1	?	37*	3%
O=C(c1ccncc1)N1CCCC(N2CCN(c3ccc(F)cc3)CC2)C1 (centres undefined)	27%	30%	27*	0%	39*	14%
CN(C)CCCN1C(=O)C2CCc3[nH]c4ccccc4c3C2C1=O (centres undefined)	17%	2.9µM*	-2	0%	-9	1%
COCCNC(=O)C(c1ccccc1F)N(C(=O)C(=O)NC1CCCC1)C1CCCCC1 (centres undefined)	-4%	12µM*	2	-4%	15	1%
CNCc1c(OCc2ccccc2)ccc2ccccc12	?	?	1	-14%	-3	5%
CCN(Cc1ccccc1)C(=O)c1oc2ccc(C)cc2c1C	14%	?	13	1%	48	-70%
CCc1ccccc1NC(=O)Cn1c(=O)n(-c2ccc(C)cc2)c(=O)c2cc(OC)c(OC)cc21	.	.	.	5%	.	.
Fc1ccc(C2=CCN(C(c3ccc(Cl)cc3)c3nnnn3Cc3ccccc3)CC2)cc1 (centres undefined)	12µM*	-22%	-2	-13%	-7	10%
COc1ccc(S(=O)(=O)N2CCC(C(=O)N3CCc4ccccc4C3)CC2)cc1Cl	.	?	28*	-10%	23	?
COc1ccc(C(CC(=O)O)NC(=O)c2cc3ccccc3oc2=O)cc1OC (centres undefined)	.	.	.	0%	.	.
CCOc1cc(C2NCc3ccccc3-n3cccc32)ccc1OC (centres undefined)	?	23%	-4	9%	-6	1%
O=C(O)CCc1cc(F)c(S(=O)(=O)N2CCN(S(=O)(=O)c3ccc4c(c3)OCCO4)CC2)cc1F	.	.	-2	.	-6	.
Cc1noc(NS(=O)(=O)c2ccc(NC(=O)c3ccc(Cl)c(S(=O)(=O)N(C)c4ccccc4)c3)cc2)c1C	?	?	.	-1%	.	.
C#CCOCCOCCOCCNc1nc(N2CCN(C(=O)[C@H]([C@@H](C)O)n3cc(CCCCN)nn3)CC2)nc(N2CCN(C(=O)[C@H]([C@@H](C)CC)n3cc(CCCCN)nn3)CC2)n1	7%	68%	.	-15%	.	.
O=C(Nc1ccc2c(c1)OCCO2)C1CCCN(S(=O)(=O)c2cccs2)C1 (centres undefined)	7%	.	-2	8%	-7	-7%
Cc1ccc(C2C3=C(CCCC3=O)N=C3c4ccccc4C(=O)C32)cc1 (centres undefined)	?	?	-5	-21%	23	16%
SMILES	Pf growth 48h	Pf growth 96h	Cycloheximide cs	Sm TGR block	Shiga inhibitor	NS1 function inh
CC(OC(=O)Cc1c[nH]c2ccccc12)C(=O)c1ccccc1 (centres undefined)	-14%	-9%	.	-16%	.	.
COc1ccc(-c2cc(CS(=O)(=O)c3ccccc3)on2)cc1	86%	109%	41*	26%	68*	-7%
COc1ccc(N(C(=O)c2ccccc2C)S(=O)(=O)c2ccc3c(c2)n(C)c(=O)n3C)cc1	.	.	.	3%	.	.
COC(=O)CSc1nc(-c2ccccc2)cc(-c2ccco2)c1C#N	52%	?	41*	32µM*	83*	4%
CCCCC(=O)Nc1nnc(/C=C/c2ccc(OC)cc2)s1	39%	-21%	-1	-2%	-6	9%
COc1ccc(-c2nc(-n3c(C)c(C(C)=O)c(C(C)=O)c3C)sc2C)cc1	?	-1%	8	13%	-8	-41%
C=CCNC(=O)C(=O)c1c(-c2ccccc2)[nH]c2ccccc12	13%	?	-2	2%	-9	-1%
COc1cc(C2NCc3ccccc3-n3cccc32)ccc1O (centres undefined)	2.6µM*	?	-1	-1%	-5	?
COc1cc2c(cc1OC)C(NNC(=O)c1ccc(Br)o1)=NC(C)(C)C2	?	?	-7	1%	-5	-24%
Cc1[nH]c2ccccc2c1C(=O)CSc1ccccn1	14%	?	40*	0%	45	-5%
N#CC1=C(N)C(C#N)(C#N)C(c2cccnc2)C2COCC=C12 (centres undefined)	-5%	.	-3	?	-16	-2%
COc1ccc(S(=O)(=O)NCCc2nnc3ccc(SCc4cccnc4)nn23)cc1	-2%	-42%	5	1%	5	.
Cc1ccc(C(=O)NCc2ccc3c(c2)CCN3C(=O)c2ccc(C)cc2)cc1	.	.	.	4%	.	.
CCCc1cc(NCc2ccccn2)n2c(nc3ccccc32)c1C#N	1.9µM*	9%	6	-2%	-14	.
Cc1cccn2c(=O)c3cc(C#N)c(=NC(=O)c4ccncc4)n(CCCOC(C)C)c3nc12	4.1µM*	6.6µM*	-4	?	-2	18%
COC(=O)C1=C(c2cccc(OCc3ccccc3)c2)C[C@@H]2CC[C@H]1N2C(=O)NCCOc1ccc(OC)cc1	7.4µM*	?	.	6%	.	.
CC(C)(C)c1ccc(CSc2nc(N)cc(=O)[nH]2)cc1	41%	48%	39*	-7%	41*	-5%
COC(=O)C1=C(c2ccc(F)cc2OCc2ccccc2)C[C@@H]2CC[C@H]1N2C(=O)N1CCCC1	9.3µM*	?	.	1%	.	.
Cc1nc(C)c(-c2csc(Nc3ccccn3)n2)s1	247%	-9%	49*	?	112*	-84%
Cc1cc(C(F)(F)F)nc(SCc2ccc(C(=O)O)o2)n1	24%	57%	-1	14µM*	9	-4%
CCOC(=O)CCC(=O)O[C@H]1[C@H](O[C@@H]2[C@@H](C)[C@H](O[C@H]3C[C@@](C)(OC)[C@@H](O)[C@H](C)O3)[C@@H](C)C(=O)O[C@H](CC)[C@@](C)(O)[C@H](O)[C@@H](C)C(=O)[C@H](C)C[C@@]2(C)O)O[C@H](C)C[C@@H]1N(C)C	-13%	5.2µM*	-2	-14%	-8	-18%
CC1(C)CC(=O)c2cc(OCC(=O)NCc3cccnc3)ccc2O1	0%	13µM*	-3	0%	-3	5%
CC(C)CNC(=O)COC(=O)c1cc(Cl)cc(Cl)c1N	.	-29%	-3	7%	7	-14%
O=C(c1ccccc1)c1ccc2nc(N3CCN(c4ccccc4)CC3)c3nncn3c2c1	.	.	.	0%	.	.
CC(=O)Cc1cc2cc([N+](=O)[O-])ccc2oc1=O	29%	72%	6	-1%	-10	1%
